Nrf2 block – Nrf2 qHTS screen for inhibitors | A549 ARE-Fluc reporter, luciferase luminescence, 18-24 h | 360,000 tested, 2.1% active | Potency, µM (top dose mostly 46 µM), without a hit: at the highest dose activity change, negative = inhibition, actives largely listed as inhibitors; note: % is set by controls: 0 for no effect and ±100 for the full control effect; nearly all actives have a fitted effect of over 60% in size
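A549 ARE_Fluc cells (5000/well, 5% FBS OPTI-MEM) pre-incubated 2 h, then treated with compounds 18-24 h at 37C/5% CO2 in concentration-response. CellTiter-Fluor viability read first; BugLite luciferase luminescence after 15 min at room temperature gives Nrf2 activity.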
A549 tox – Nrf2 qHTS screen for inhibitors: counterscreen for cytotoxicity. 390,000 tested, 0.16% active. Potency, µM (doses to about 46 µM), without a hit: at the highest dose activity change, negative = cytotoxicity, usual class: inhibitors. A549 ARE-Fluc cells, CellTiter-Fluor viability, 18-24 h; note: % is set by controls: 0 for no effect and ±100 for the full control effect
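Cytotoxicity counterscreen: CellTiter-Fluor fluorescence was measured in A549 ARE_Fluc cells after 18-24 h of compound exposure in a concentration series. The subsequent BugLite luminescent read reports ARE-luciferase activity.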
Epigenetic reg – Quantitative High-Throughput Screen for Regulators of Epigenetic Control. murine LDR cells, GFP reporter derepression, 30 h. Potency, µM (titrated, usually from 53.9 µM), for inactives: at the highest dose GFP activation, most hits filed as activators. 280,000 tested, 0.2% active. AID 1865, 2009; note: % of control where 0% means no effect; nearly all actives have a fitted effect of over 60% in size
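Murine LDR cells bearing a silenced CMV-driven GFP reporter were exposed to compound for 30 h at 37 C. After PBS washes, GFP-positive cells (20-120 um objects) counted by laser-scanning microplate cytometry.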
Nrf2 activator – qHTS of Nrf2 Activators. 410,000 tested, 0.31% active. Potency, µM (series often up to 46.1 µM), inactives show at the highest dose activation, most hits filed as activators. AREc32 ARE-luciferase reporter (MCF7-derived line), luminescence, 24 h; note: % of control where 0% means no effect; nearly all actives have a fitted effect of over 65% in size
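ARE-driven firefly luciferase activity in AREc32 cells measured after a 24 hr compound exposure at 37 deg C, using Steady-Glo reagent and a 30 min room-temperature hold.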
PINK1 modulator – A Quantitative High throughput Screen to Identify Chemical Modulators of PINK1 Expression | Potency, µM (doses to about 76.6 µM), inactives show top-dose activation (PINK1 increase), usual class: activators | 410,000 tested, 0.2% active | PINK1 immunofluorescence, high-content cytometry, 24 h | AID 624263, 2012; active = well fitted activation curve with a large enough effect; inconclusive = small, poorly fitted or top-dose-only effect; cell line not stated here; note: % of control where 0% means no effect; nearly all actives have a fitted effect of over 65% in size
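PINK1 protein, normally rapidly degraded, was detected by immunofluorescence after 24 hour compound treatment of a stable cell line. Titration data (5 concentrations) came from laser-scanning cytometry, with CCCP-treated wells as controls.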
Starred values were filed as active, the others as inactive; ? = inconclusive; . = not tested or not shown; ! = a repeat was not active; [ ] = another dose, or the depositor's remark. Compounds with a hit are over-represented: about 2.4% of the library has one in this group of screens. Unless noted, calls come from the whole dose curve; as a rule, active = well fitted curve in the direction sought with a large enough effect; inconclusive = small, poorly fitted or top-dose-only effect, or another doubt; inactive = no such curve, though single readings can be large; an effect the other way counts as inactive or inconclusive. Potency is the fitted concentration of half-maximal effect.

SMILES	Nrf2 block	A549 tox	Epigenetic reg	Nrf2 activator	PINK1 modulator
Cc1cccc(C)c1OCC(=O)N/N=C/C=C/c1ccco1	3%	-5%	?	1.6µM*	7%
O=C(C[C@H]1C[C@H](C(=O)N2CCCCC2)[C@@]2(CCc3ccccc3)c3[nH]c4ccc(Cl)cc4c3CCN2C1=O)NCCC1=CCCCC1	1%	2%	.	1%	-1%
COc1cccc(C2C(C(=O)Nc3nc4ccccc4s3)=C(C)NC3=C2C(=O)CC(C)(C)C3)c1OC (stereo unspecified)	16µM*	-15%	-2%	-1%	5%
CCC1CN(C(=O)N2CCC(C(=O)N3CCN(c4ccccc4F)CC3)CC2)c2ccccc2O1 (stereo unspecified)	4%	12%	0%	5%	1%
Nc1c(C(=O)Nc2ccc(Br)cc2)sc2nc(-c3ccco3)ccc12	13µM*	?	3%	?	2%
Cn1cnnc1Sc1ccc(CN2CCOc3ccc(C4=CCCCC4)cc3C2)o1	.	.	.	.	0%
COc1cccc(-n2cc(C(=O)Nc3cccc(C(F)(F)F)c3)c3ccccc3c2=O)c1	?	0%	0%	1%	1%
O=C(CN1Cc2ccccc2OC(c2ccsc2)C1)NCc1ccc2c(c1)OCO2 (stereo unspecified)	.	.	.	.	-1%
CC(=O)N1CCc2cc(S(=O)(=O)N3c4ccccc4CC3C)ccc21 (stereo unspecified)	15µM*	-12%	-1%	0%	9%[38.3 µM]
C/C(=N\Nc1nccnc1Cl)c1ccc(Br)cc1	13%	0%	.	11µM*	-1%
O=S(=O)(c1cc(C(F)(F)F)ccc1Cl)N1CCN(c2ncnc3ccccc23)CC1	18µM*	-13%	.	0%	1%
CCOc1cccc(C2CC(=O)Nc3cc4c(cc32)OCCO4)c1 (stereo unspecified)	15µM*	-8%	-2%	-1%	7%
CC(C)[C@H](NC(=O)c1ccc([N+](=O)[O-])cc1Cl)C(=O)N1CCN(C/C=C/c2ccccc2)CC1	23µM*	?	.	6%	-2%
COc1ccc2nc3c(c([Si](C)(C)C(C)(C)C)c2c1)Cn1c-3cccc1=O	.	.	9%	.	.
CC1(C)Nc2cccc3c(N=Nc4ccc(N=Nc5ccccc5)c5ccccc45)ccc(c23)N1	.	.	.	.	1%
CC1=NN(c2ccccc2)C(=O)/C1=C/C=C/c1ccccc1	3%	6%	-2%	11µM*	-2%
CC(C)(C)c1ccc(Oc2ccc(NC(=O)c3cccs3)cn2)cc1	16µM*	-17%	0%	-1%	?
CCCNC(=S)Nc1ccc(F)cc1F	12µM*	1%	6%	0%	2%
Cc1c(C(=O)Nc2ccc(F)cc2)nnn1-c1cccc(C(F)(F)F)c1	21µM*	-15%	-3%	3%	2%
CCc1ccc(-n2nnc(-c3nsc(NC(=O)c4ccccc4Cl)n3)c2C)cc1	18µM*	-5%	-1%	5%	5%
CC(C)(C)C(=O)NC(=S)NNC(=O)c1ccc(-c2ccccc2)cc1	2.9µM*	?	19%	-2%	-1%
COC(=O)N1CCCc2cc(S(=O)(=O)NCc3ccccc3)ccc21	23µM*	-8%	1%	3%	1%
Cc1cc(Nc2cccc(C(F)(F)F)c2)nc2ccc(NC(=O)c3cncc(Br)c3)cc12	21µM*	-21%	?	4%	?
Cc1cccc(OCC(=O)Nc2ccc(N3CCN(C(=O)c4ccco4)CC3)cc2)c1	21µM*	-6%	-3%	0%	5%[38.3 µM]
COc1ccnc(Oc2ccccc2)c1C(=O)N/C=N/OCc1ccccc1	-5%	5%	0%	0%	12%
SMILES	Nrf2 block	A549 tox	Epigenetic reg	Nrf2 activator	PINK1 modulator
CCOc1ccc(-n2c(Cc3ccccc3)nnc2SCc2nc(-c3cccs3)no2)cc1	18µM*	?	-2%	6%	0%
COc1cc(OC)c(OC)cc1/C=C1\CC(C)C/C(=C\c2cc(OC)c(OC)cc2OC)C1=O (stereo unspecified)	?	?	.	-1%	-3%
CC(=O)Nc1cccc(OCc2cccc(C3Nc4ccccc4C(=O)N3Cc3ccco3)c2)c1 (stereo unspecified)	?	-15%	.	.	.
O=C1CC(C(=O)N2CCCC(c3nc(-c4ccncc4)ncc3-c3ccccc3)C2)C2(CCCCC2)O1 (stereo unspecified)	.	.	.	.	1%
Cc1cc(-c2ccccc2)cc(-c2ccccc2)[n+]1C	12µM*	-12%	0%	0%	1%
COC(=O)c1c(NC(NC(=O)C(C)C)C(Cl)(Cl)Cl)sc2c1CCC2 (stereo unspecified)	18µM*	-1%	-2%	3%	29%
CC(=O)O[C@H]1CC2(C)[C@@H](C[C@@H](O)[C@H]3[C@@]4(C)CC[C@@H](O)[C@@H](C)[C@@H]4CC[C@@]32C)C1=C(CCC=C(C)C)C(=O)O (stereo partly specified)	.	.	0%	.	.
C(=N\Nc1nc2ccccc2[nH]1)/c1ccccn1	?	?	-1%	-4%	0%
CCOC(=O)c1ccc(N2C(=O)c3n[nH]c(-c4ccco4)c3C2c2ccc(F)cc2)cc1 (stereo unspecified)	?	-17%	15%	-3%	-1%
O=C(CN1C(=O)/C(=C/c2cccc(Cl)c2)SC1=S)NC1C=CS(=O)(=O)C1 (stereo unspecified)	11%	1%	.	14µM*	1%
COc1ccc(CC(=O)Nc2nc(-c3ccccc3)c(C(C)=O)s2)cc1OC	?	-5%	.	3%	7%
COC(=O)CSc1nc2cc(C)ccc2cc1C#N	?	0%	16µM*	5%	11%
N#C/C(=C(/O)c1cccc(F)c1)c1nc2ccccc2s1	-33%	-19%	-2%	4%	40µM*
Fc1cccc(CNc2ncnc3cc(Cl)ccc23)c1F	18µM*	-3%	.	11%	?
CSc1nsc(SC)c1C(=O)Nc1ccc(C(C)(C)C)cc1	?	6%	9%	11µM*	7%
Cc1cccc2[nH]c3c(N4CC=C(c5ccc(F)cc5)CC4)ncnc3c12	21µM*	-10%	0%	6%	?
N#Cc1sc2nc(-c3cccs3)cc(-c3ccc(Cl)cc3)c2c1N	-17%	17%	14µM*	3%	29%[38.3 µM]
CCc1ccc(S(=O)(=O)/N=C2\C=C(Nc3cccc(C(=O)O)c3)C(=O)c3ccccc32)cc1	21µM*	?	.	-3%	-2%
Cc1ccc(-n2ncc3c(=O)n(-c4ccc(C)c(C)c4)c(C)nc32)cc1	-3%	-8%	1%	0%	-2%
Cc1ccc(NC(=O)CCSc2nc(-c3ccco3)cc(C(F)(F)F)n2)cc1F	10µM*	-3%	-1%	-1%	5%
COc1ccccc1C1c2c(ncn(-c3ccccc3)c2=N)Oc2ccc3ccccc3c21 (stereo unspecified)	23µM*	21µM*	.	.	.
C=CC[C@@H](Cc1ccc(F)cc1)C(=O)OC[C@H]1CCCN1C(=O)[C@@H](CC=C)CC(=O)N[C@H](CO)Cc1ccccc1	18µM*	?	.	1%	-1%
CCc1c(C)sc(NC(=O)CSc2nc3c(c(C(F)(F)F)n2)CCc2ccccc2-3)c1C#N	.	2%	1%	0%	16µM*
CCOC(=O)c1cccc(NC(=O)COc2ccc([N+](=O)[O-])cc2)c1	26µM*	-10%	4%	0%	-2%[38.3 µM]

Screening data deposited in PubChem BioAssay by National Center for Advancing Translational Sciences (NCATS).
